This is part of a sample that, as a whole, favours compounds with a hit. Of some 83,000 tested, about 20% had one in any assay.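 Each cell line was grown in a 96-well plate and treated with one concentration of compound for 48 hours. Values below 10 were considered active.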 Activity calls are given as the source filed them.

For the first assay, the system named is HCT-116 colon. In words: NCI-60 one-dose screen, 48 h (100 = growth as untreated, 0 = no growth, -100 = all killed). The note with it: 10 µM unless noted.
`COc1ccc(Cl)cc1Nc1nc(C(F)(F)F)ccc1C(=O)N/N=C/c1ccc([N+](=O)[O-])cc1`: the growth was 11.3% (inactive).
The same measure, in the same setting: with `O=C(Nc1nc(Cl)nc(Nc2ccc(N3CCOCC3=O)cc2)n1)c1ccc(Cl)s1` the figure was 84.3% (inactive).
Same read-out and setting: with `COCCOC(C)C(/C=N/NC(N)=S)=N/NC(N)=S` (centres undefined) the figure was 6.21% (active).

Another assay relates to HCC-2998 colon. The description is as above. The note with it: 10 µM unless noted.
As for `CCn1cc(C(=O)O)c(=O)c2cc(F)c(N3CCN(CC(=O)Nc4ccccc4)C(C)C3)c(F)c21` (centres undefined), the growth was 99.9% (inactive).
As for `c1cc(OCCN2CCCCC2)ccc1CNc1ccc2nc(CCC3CCCCC3)[nH]c2c1`, the growth was -13.5% (active).
Still for that read-out and setting: for `COC1C(O)CC(OC2CC(OC3CC(O[C@@H]4C(=O)c5c(cc6cc(OC7CC(OC8CC(O)C(O)C(C)O8)C(O)C(C)O7)c(C)c(O)c6c5O)CC4[C@H](OC)C(=O)C(C)=O)OC(C)C3O)OC(C)C2O)OC1C` (some centres undefined) the value was -14.3% (active); for `Cc1ccc(OCCOCCOCCOc2ccc(C)n(O)c2=S)c(=S)n1O`, 57.9% (inactive); for `Cn1cc(-c2csc(-c3cn(CCCN4CCOCC4)c4ccc(F)cc34)n2)c2cccnc21`, 65.4% (inactive).
With `O=C(Cn1nc(-c2cccc3ccccc23)ccc1=O)NCc1cccc(Cl)c1`, the growth was 54.6% [50 µM] (inactive).
In the case of `CC1(C)CC[C@]23CC[C@]4(C)[C@H](CC[C@@H]5[C@@]6(C)C/C(=C/O)C(=O)C(C)(C)[C@@H]6CC[C@]54C)[C@H]2[C@H]1OC3`, the growth is 110% (inactive).
On the same count and under the same terms, for `Clc1ccc(-c2cc(-c3ccccc3)nc(N3CCN(CCCNc4ccnc5cc(Cl)ccc45)CC3)n2)cc1` the value was -73.4% (active); for `Nc1nc(C(=O)N/N=C/c2ccc(F)cc2)nn1-c1ccc(S(N)(=O)=O)cc1`, 107% (inactive); for `CN(C)c1ccc(CNCCO)cc1`, 109% (inactive).
On to `Nc1c(Br)cc2c(c1Br)Cc1cc([N+](=O)[O-])ccc1-2`, for which the growth was 104% (inactive).
On the same count and under the same terms, with `COC(=O)Cn1c2c(c3c(OC)cccc31)C(=O)c1ccccc1-2` the figure was 89.8% (inactive); with `O=C(/C=C/c1ccccc1)c1ccc(-n2cc(CN3CCN(c4cc5c(cc4F)c(=O)c(C(=O)O)cn5C4CC4)CC3)nn2)cc1`, 88.3% (inactive).
In the case of `Cc1cc2oc(/C=C/c3ccccc3)cc(=O)c2c(C)c1Cl`, the growth was 106% (inactive).
`Cc1nc(N/N=C/c2cn(-c3ccccc3)nc2-c2cc3ccccc3oc2=O)sc1N=Nc1ccccc1`: the growth was 104% (inactive).
For the compound `Oc1c(CN2CCC(N3CCOCC3)CC2)cc(Cc2cc(CN3CCC(N4CCOCC4)CC3)c(O)c3ncccc23)c2cccnc12`, the growth is 0.162% (active).
For `N#Cc1nn(-c2cc(=O)[nH]c3ccc(Br)cc23)c(N)c1C#N`, the growth was 78.5% (inactive).
As to `CC(=O)c1c(Nc2cccc(F)c2)[nH]c2c(Cl)cc(Cl)c(Cl)c2c1=O`, the growth is 10.7% (inactive).
`O=c1cc(CP(=O)(O)O)c2cc(O)c(-c3ccccc3)cc2o1`: the growth is 102% (inactive).
On to `CC(=O)c1sc(-c2ccc(F)cc2)cc1O`, for which the growth was 103% (inactive).
For `CC(=O)c1ccc(-n2cc(CN3CCN(c4cc5c(cc4F)c(=O)c(C(=O)O)cn5C4CC4)CC3)nn2)cc1`, the growth is 86% (inactive).
Consider `COc1ccc(CN2C(=O)OC(C)(COC(C)=O)C2=O)cc1` (centres undefined), for which the growth was 100% (inactive).
On to `O=C1CCCC1[n+]1ccccc1` (centres undefined), for which the growth was 107% (inactive).
Regarding `CN(C)CCC(=O)C1CC1`, the growth was 103% (inactive).
For `Nc1ccc(-c2ccncc2)cc1NC(=O)N1CCCC1`, the growth is 94.4% (inactive).
The same measure, in the same setting: with `O=c1oc2c(cnc3ccccc32)cc1-c1cccc(Cl)c1` the figure was 109% (inactive); with `C/C(=C(\c1ccc(OCCN2CCCCCC2)cc1)c1ccc(OC(=O)c2ccccc2)cc1)c1ccc(Cl)cc1`, 60.7% (inactive); with `Nc1cccc(-c2ccc(COc3ccc(CC4SC(=O)NC4=O)cc3)cc2)c1` (centres undefined), 87.4% (inactive).
With `C=C(C)[C@@H]1CC[C@]2(COC3CCCCO3)CC[C@]3(C)[C@H](CC[C@@H]4[C@@]5(C)C=C(C=O)C(=O)C(C)(C)[C@@H]5CC[C@]43C)[C@@H]12` (some centres undefined), the growth was -59% (active).
On the same count and under the same terms, with `O=C1CCCCN1c1ccc(C2=NCCCN2)cc1` the figure was 109% (inactive); with `Cc1cc(=O)oc2cc(Oc3nc(Br)cn4c(Br)cnc34)ccc12`, 105% (inactive).
For the compound `C=CN(C(=O)N1CCN(c2cc3c(cc2F)c(=O)c(C(=O)O)cn3C2CC2)CC1)c1nc(-c2ccc(Cl)cc2)cs1`, the growth was 95.9% (inactive).
For the compound `Cc1ccccc1N1CCN(C(=S)c2ccccc2)CC1`, the growth was 75.3% (inactive).
Consider `COc1ccc(Cl)cc1Nc1nc(C(F)(F)F)ccc1C(=O)N/N=C/c1ccc([N+](=O)[O-])cc1`, for which the growth was -27.8% (active).
As to `O=C(Nc1nc(Cl)nc(Nc2ccc(N3CCOCC3=O)cc2)n1)c1ccc(Cl)s1`, the growth is 82.3% (inactive).
`COCCOC(C)C(/C=N/NC(N)=S)=N/NC(N)=S` (centres undefined): the growth was 94.2% (inactive).

Source of the values: PubChem BioAssay (NCI).
